Assay results published in PubChem BioAssay (Tox21).
Activity calls are given as the source filed them. Calls follow the shape of the dose curve; as a rule, active = well fitted curve in the direction sought with a large enough effect in the repeat runs; inconclusive = weak or mixed curves; inactive = flat fitted curve, though single readings scatter.

Experiment: qHTS assay to test for compound auto fluorescence at 590 nm (red) in HEK293 cells (AID 720679)
Conditions: red autofluorescence 540/590 nm; series mostly up to 91.3 µM
Text: National Center for Advancing Translational Sciences [NCATS]
NIH Chemical Genomics Center [NCGC]
U.S. Environmental Protection Agency [EPA]
National Institutes of Environmental Health Sciences [NIEHS]
National Toxicology Program [NTP]
U.S. Food and Drug Administration [FDA]
Compound auto fluorescence often interferes with screening of the compound library against various biological targets and signaling pathways. Some of these compounds may have fluorophoric properties. Such properties may interfere with the assay outputs resulting in false positives and/or negatives. To decrease such complications and ensure the compound activities are relevant in terms of biological response, the Tox21 10K compound library was screened for auto fluorescence.
From the fluorophores used as reporter signals in our screening assays, the auto fluorescence equivalencies of compounds against three fluorophores have been evaluated: Triamterene, Fluorescein and Rose Bengal sodium for blue, green and red fluorescence, respectively. The fluorescence intensities were measured using Excitation/Emission wavelengths at 405/460nm, 485/535nm and 540/590nm for blue, green and red labels, respectively. This assay includes the red fluorescence data.
Tox21 Assay Protocol Summary:
2,000 HEK293 cells in 5 uL of culture medium containing 10% dialyzed FBS per well were dispensed into black wall/clear bottom 1536-well plates using a Multidrop Combi Dispenser (Thermo Scientific). The assay plates were incubated for 4-5 hr at 37C to allow cell attachment to the well bottom, followed by the transfer of 23 nL compound or DMSO vehicle by a pintool work station (Kalypsys, San Diego, CA). After the assay plates were incubated overnight at 37C and 5% CO2, fluorescence intensities in the assay plates were measured by an Envision (PerkinElmer, Shelton, CT) plate reader using three labels for measuring blue, green and red fluorescence at […] 460, 535 and 590nm respectively.

| Compound | outcome |
| --- | --- |
| CCC(COC(=O)c1cc(OC)c(OC)c(OC)c1)(c1ccccc1)N(C)C (stereo not given) | inactive |
| O=C(CBr)OCc1ccccc1 | inactive |
| CCCN(CCCl)c1c([N+](=O)[O-])cc(C(F)(F)F)cc1[N+](=O)[O-] | inactive |
| O=S(=O)(O)C(F)(F)C(F)(F)C(F)(F)C(F)(F)F | inactive |
| Clc1cccc(SC2CCNCC2)n1 | inactive |
| Cc1ccccc1C(=O)Nc1cccc(OC(C)C)c1 | inactive |
| Oc1ccc(Cl)c(Cl)c1Cl | inactive |
| Clc1ccc(C2(Cn3cncn3)CC(Br)CO2)c(Cl)c1 (stereo not given) | inactive |
| O=C(CCl)c1ccc(Cl)cc1Cl | inactive |
| CCCN(CC1CC1)c1c([N+](=O)[O-])cc(C(F)(F)F)cc1[N+](=O)[O-] | inactive |
| O=C(Nc1ccccc1)Nc1cnns1 | inactive |
| C=C(C#N)CCC#N | inactive |
| Cc1c(F)c(F)c(COC(=O)C2C(/C=C(\Cl)C(F)(F)F)C2(C)C)c(F)c1F (stereo not given) | inactive |
| CC(Cl)Cl | inactive |
| CCC(C)(NC(=O)c1cc(Cl)c(C)c(Cl)c1)C(=O)CCl (stereo not given) | inactive |
| O=C(O)C1(c2ccc3c(c2)OC[C@H](Cc2ccc(-c4ccccc4)cc2)[C@H]3O)CCCC1 | inactive |
| CCOC(=O)CBr | inactive |
| Nc1ccc(N=Nc2ccc(-c3ccc(N=Nc4c(S(=O)(=O)O)cc5cc(S(=O)(=O)O)c(N=Nc6ccccc6)c(O)c5c4N)cc3)cc2)c(N)c1 | inactive |
| ClCc1ccccc1 | inactive |
| [O-][Cl+]O | inactive |

| Compound | outcome |
| --- | --- |
| CC(=O)C(C)(C)C | inactive |
| COCCOCCO | inactive |
| N#CCC#N | inactive |
| CCOP(=S)(OCC)Oc1nc(Cl)c(Cl)cc1Cl | inactive |
| O=[Se]=O | inactive |
| C=CCC1([C@H](C)CCC)C(=O)NC(=O)NC1=O | inactive |
| O=NN1CCCCCC1 | inactive |
| NCCCNCCCN | inactive |
| CCCCNP(N)(N)=S | inactive |
| C[C@@H]1CC[C@H]2[C@@H](C)C(=O)O[C@@H]3O[C@@]4(C)CC[C@@H]1[C@]32OO4 | inactive |
| O=C(O)C(F)(F)C(F)(F)C(F)(F)C(F)(F)C(F)(F)C(F)(F)C(F)(F)C(F)(F)C(F)(F)F | inactive |
| c1cc2ccc3cccc4ccc(c1)c2c34 | inactive |
| O=C1NCN(c2ccccc2)C12CCN(CCCOc1ccc(F)cc1)CC2 | inactive |
| COC(=O)C(Br)CBr (stereo not given) | inactive |
| C=CC[C@]1(O)CC[C@H]2[C@@H]3CCC4=CC(=O)CCC4=C3C=C[C@@]21C | inactive |
| CCOP(=S)(OCC)Oc1cc(Cl)c(Br)cc1Cl | inactive |
| C[N+](C)(C)CCCl | inactive |
| CCCCOC(=O)c1ccccc1C(=O)OCc1ccccc1 | inactive |
| O=C1C(=O)c2cccc3cccc1c23 | inactive |
| COP(=S)(OC)Oc1cc(Cl)c(I)cc1Cl | inactive |
